# Measurements reported in PubChem BioAssay (EPA / NIEHS).
# “And” between values parts separate entries of the source, which are not always exact repeats. Equal entries are not always repeated. Results filed as inconclusive are left out. Some compounds were tested as several samples or in several runs, with calls that do not always agree. The source made the active and inactive calls. Rule for the calls, unless noted: active = hit-call score of the fitted dose curve at least 0.9, where 1 is the maximum; inactive = score below 0.9.
# Columns and labels:
# [1] = IUF_NPC2c_oligodendrocyte_migration_120hr: Leibniz Research Institute for Environmental Medicine (IUF) 120-hour Neural Progenitor Cell Migration Assay for Oligodendrocyte Migration (NPC2c) (AID 2284297);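 note: O4-positive oligodendrocyte migration distance divided by radial glia migration distance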
# Method in brief: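 hNPC spheres (GW 16-19 cortex), PDL/laminin, DMEM/F12 3:1 + 1% N2, 37C. Dosing day 0–5, half feed day 3, DMSO ≤0.1%. Fixed 120 h; O4 ICC + Hoechst, HCI. Readout: mean oligodendrocyte distance from sphere edge / radial glia distance.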
# [2] = IUF_NPC2a_radial_glia_migration_120hr: Leibniz Research Institute for Environmental Medicine (IUF) 120-hour Neural Progenitor Cell Migration Assay for Radial Glia Migration (NPC2a) (AID 2284298)
# Method in brief: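 Hoechst-stained nuclei imaged at 120 h; algorithm maps sphere core by densest nuclei, sets migration edge at density threshold, gives radial glia migration distance (um) per well vs DMSO. hNPC spheres (0.3 mm), PDL/laminin, DMEM/F12 3:1 + 1% N2.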
# [3] = IUF_NPC2a_radial_glia_migration_72hr: Leibniz Research Institute for Environmental Medicine (IUF) 72-hour Neural Progenitor Cell Migration Assay for Radial Glia Migration (NPC2a) (AID 2284299)
# Method in brief: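 Radial glia migration (µm, sphere core edge to migration front, four directions averaged) from brightfield images at 72 h; hNPC spheres differentiating on PDL/laminin in N2 medium, compound exposure at 7 concentrations from plating.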
# [4] = IUF_NPC2b_neuronal_migration_120hr: Leibniz Research Institute for Environmental Medicine (IUF) 120-hour Neural Progenitor Cell Migration Assay for Neuron Migration (NPC2b) (AID 2284300)
# Method in brief: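 hNPC spheres, PDL/laminin, DMEM:F12 3:1 + 1% N2, 37C/5% CO2; 7 concentrations + solvent control (DMSO ≤0.1%), 5 d exposure, half-feed day 3. Fix 120 h, TUBB3 ICC, HCI: mean neuron migration distance ÷ glia distance.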
# [5] = IUF_NPC3_neuronal_differentiation_120hr: Leibniz Research Institute for Environmental Medicine (IUF) 120-hour Neuronal Differentiation Assay (NPC3) (AID 2284301)
# Method in brief: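 hNPC spheres, PDL/laminin, DMEM/F12 3:1 + 1% N2, 37C, 5% CO2; 7 concentrations + solvent control, 5 d exposure, half-change day 3. Fix 120 h; TUBB3/Hoechst ICC, CNN neuron calling; % neurons vs nuclei, DMSO-normalized.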
# [6] = IUF_NPC4_neurite_length_120hr: Leibniz Research Institute for Environmental Medicine (IUF) 120-hour Neuronal Morphology Assay for Neurite Length (NPC4) (AID 2284302)
# Method in brief: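 hNPC spheres (0.3 mm, fetal brain GW 16-19) on PDL/laminin, DMEM:F12 3:1 + 1% N2, 37C 5% CO2; 7 concs + solvent control, day 0-5, half medium change d3; fix 120 h, TUBB3 ICC, mean neurite length um vs DMSO.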
# [7] = IUF_NPC5_oligodendrocyte_differentiation_120hr: Leibniz Research Institute for Environmental Medicine (IUF) 120-hour Oligodendrocyte Differentiation Assay (NPC5) (AID 2284304; active = hit-call score of the fitted dose curve at least 0.9, where 1 is the maximum;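 note: primary human fetal neural progenitor spheres plated to migrate and differentiate; share of O4-positive cells among Hoechst nuclei found by CNN image analysis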)
# Method in brief: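 hNPC spheres, fetal cortex GW 16-19; PDL/laminin, DMEM:F12 3:1 + 1% N2, 37C/5% CO2; 7 concentrations + solvent control, 5 d exposure, half-change day 3. Readout: %O4+ of Hoechst+ nuclei in migration area, CNN classification; DMSO baseline.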
# [8] = IUF_NPC2-5_cytotoxicity_72hr: Cytotoxicity Assessment at 72 hours in the Leibniz Research Institute for Environmental Medicine (IUF) Neural Progenitor Cell Migration and Differentiation Assay for Cytotoxicity (NPC2-5) (AID 2284306; active = hit-call score of the fitted dose curve at least 0.9, where 1 is the maximum;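 note: LDH release into supernatant measured by resorufin fluorescence marking membrane damage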)
# Method in brief: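 hNPC spheres (0.3 mm), PDL/laminin, DMEM/F12 3:1 + 1% N2; cpd from d0, 7 concs + SC, DMSO max 0.1%; half-medium refresh d3. Readout: supernatant LDH via resorufin fluorescence (RFU), 72 h; gain-of-signal fit.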
# [9] = IUF_NPC2-5_cytotoxicity_120hr: Cytotoxicity Assessment at 120 hours in the Leibniz Research Institute for Environmental Medicine (IUF) Neural Progenitor Cell Migration and Differentiation Assay (NPC2-5) (AID 2284307; active = hit-call score of the fitted dose curve at least 0.9, where 1 is the maximum;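 for AC50: LDH released into supernatant as membrane damage marker via resorufin fluorescence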)
# Method in brief: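 hNPC spheres on PDL/laminin, N2 medium, 37C; 7 concs + solvent control, DMSO ≤0.1%; 5-day exposure, half medium changed day 3. LDH in supernatant at 120 h, resazurin→resorufin fluorescence, gain-of-signal.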
# [10] = IUF_NPC4_neurite_area_120hr: Leibniz Research Institute for Environmental Medicine (IUF) 120-hour Neuronal Morphology Assay for Neurite Area (NPC4) (AID 2284305; active = hit-call score of the fitted dose curve at least 0.9, where 1 is the maximum)
# Method in brief: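 hNPC spheres on PDL/laminin, N2 medium, 37C/5% CO2; dosed day 0, half-medium refresh day 3; fixed 120 h; TUBB3/Hoechst ICC, high-content imaging; neurite area = mean pixels per neuron (nuclei excluded); DMSO baseline, max 0.1%.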
smiles,measurement,setting,value
CC(C)N(C(=O)SCC(Cl)=C(Cl)Cl)C(C)C,outcome,[1],inactive
same,AC50,[2],4.18 µM (active)
same,outcome,[3],inactive
same,outcome,[4],inactive
same,outcome,[5],inactive
same,outcome,[6],inactive
same,outcome,[7],inactive
same,outcome,[8],inactive
same,outcome,[9],inactive
C[N+]1(C)CCCCC1,outcome,[1],inactive
same,outcome,[2],inactive
same,outcome,[3],inactive
same,outcome,[4],inactive
same,outcome,[5],inactive
same,outcome,[6],inactive
same,outcome,[7],inactive
same,outcome,[10],inactive
same,outcome,[8],inactive
same,AC50,[9],96.9 nM (active)
CCCCSP(=O)(SCCCC)SCCCC,outcome,[1],inactive
same,outcome,[2],inactive
same,outcome,[3],inactive
same,outcome,[4],inactive
same,outcome,[5],inactive
same,outcome,[6],inactive
same,outcome,[7],inactive
same,outcome,[10],inactive
same,outcome,[8],inactive
same,outcome,[9],inactive
CCOP(=S)(OCC)OC(Cl)C(Cl)(Cl)Cl (stereo not drawn),outcome,[1],inactive
same,AC50,[2],22.8 µM (active)
same,outcome,[3],inactive
same,outcome,[4],inactive
same,outcome,[5],inactive
same,outcome,[6],inactive
same,outcome,[7],inactive
same,outcome,[10],inactive
same,outcome,[8],inactive
same,outcome,[9],inactive
CCOP(=S)(Oc1cnc(C(C)(C)C)nc1)OC(C)C (stereo not drawn),outcome,[1],inactive
same,outcome,[2],inactive
same,outcome,[3],inactive
same,outcome,[4],inactive
same,outcome,[5],inactive
same,outcome,[6],inactive
same,outcome,[7],inactive
same,outcome,[10],inactive
same,outcome,[8],inactive
same,outcome,[9],inactive
C=C(C)[C@H]1Cc2c(ccc3c2O[C@@H]2COc4cc(OC)c(OC)cc4[C@@H]2C3=O)O1,AC50,[1],6.2 nM (active)
same,outcome,[1],inactive
same,AC50,[2],244 nM (active) and 3.4 nM (active)
same,AC50,[3],220 nM (active) and 4.24 nM (active)
same,AC50,[4],9.58 nM (active)
same,outcome,[4],inactive
same,AC50,[5],58 nM (active) and 7.87 nM (active)
same,AC50,[6],224 nM (active) and 10 nM (active)
same,AC50,[10],220 nM (active) and 15.5 nM (active)
same,outcome,[8],inactive
same,outcome,[9],inactive
COP(=O)(OC)OC(Br)C(Cl)(Cl)Br (stereo not drawn),AC50,[1],34900 nM (active)
same,AC50,[2],35.4 µM (active)
same,AC50,[3],39 µM (active)
same,AC50,[4],38100 nM (active)
same,AC50,[5],40.9 µM (active)
same,AC50,[6],23.5 µM (active)
same,AC50,[10],27 µM (active)
same,outcome,[8],inactive
same,AC50,[9],70100 nM (active)
CCOP(=O)(NC(C)C)Oc1ccc(SC)c(C)c1 (stereo not drawn),outcome,[1],inactive
same,AC50,[2],33.7 µM (active)
same,outcome,[3],inactive
same,outcome,[4],inactive
same,outcome,[5],inactive
same,outcome,[6],inactive
same,AC50,[7],10.2 µM (active)
same,outcome,[10],inactive
same,outcome,[8],inactive
same,outcome,[9],inactive
CC[C@H](C)[C@H]1O[C@]2(C=C[C@@H]1C)C[C@@H]1C[C@@H](C/C=C(\C)[C@@H](O[C@H]3C[C@H](OC)[C@@H](O[C@H]4C[C@H](OC)[C@@H](NC)[C@H](C)O4)[C@H](C)O3)[C@@H](C)/C=C/C=C3\CO[C@@H]4[C@H](O)C(C)=C[C@@H](C(=O)O1)[C@]34O)O2,AC50,[1],932 nM (active) and 1.74 µM (active)
same,AC50,[2],1.1 µM (active) and 2.22 µM (active)
same,AC50,[3],2.13 µM (active) and 3.89 µM (active)
same,AC50,[4],1.07 µM (active) and 3.32 µM (active)
same,AC50,[5],1.27 µM (active)
same,AC50,[6],979 nM (active) and 3.08 µM (active)
same,AC50,[7],305 nM (active) and 96.9 nM (active)
same,AC50,[10],1.04 µM (active) and 5.11 µM (active)
same,AC50,[8],1.88 µM (active) and 4.62 µM (active)
same,AC50,[9],1.05 µM (active) and 1.48 µM (active)
CCOP(=S)(OCC)SCCSCC,outcome,[1],inactive
same,outcome,[2],inactive
same,outcome,[3],inactive
same,outcome,[4],inactive
same,outcome,[5],inactive
same,outcome,[6],inactive
same,outcome,[10],inactive
same,outcome,[8],inactive
same,outcome,[9],inactive
CCOC(=O)CC(SP(=O)(OC)OC)C(=O)OCC (stereo not drawn),outcome,[1],inactive
same,outcome,[2],inactive
same,outcome,[3],inactive
same,outcome,[4],inactive
same,outcome,[5],inactive
same,outcome,[6],inactive
same,outcome,[7],inactive
same,outcome,[10],inactive
same,outcome,[8],inactive
same,outcome,[9],inactive
CCOP(=O)(OCC)Oc1cc(C)nc(C(C)C)n1,outcome,[1],inactive
same,outcome,[2],inactive
same,outcome,[3],inactive
same,outcome,[4],inactive
same,outcome,[5],inactive
same,outcome,[6],inactive
same,outcome,[7],inactive
same,outcome,[10],inactive
same,outcome,[8],inactive
same,outcome,[9],inactive
